Test results as given in PubChem BioAssay.
Activity calls are given as the source filed them. Cut-off read from the data, not from the text of the source, unless noted: active = inhibition above about 80%; inactive = the rest.

Tests used:
[1] = LFS_MB_P medulloblastoma growth inhibition, cell-based, chromothripsis tumors, cisplatin or BGB combos (AID 1671449); conditions: LFS_MB_P medulloblastoma cells;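 note: cells exposed for 96 hours; 0% = vehicle DMSO and 100% = killing by high DMSO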
[2] = HDN33 neuroblastoma growth inhibition, cell-based, chromothripsis tumors, cisplatin or BGB combos (AID 1671450); conditions: HDN33 neuroblastoma cells, stronger effect = higher value;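 note: cells exposed to compound for four days; 0% = vehicle DMSO and 100% = cell killing by high DMSO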
[3] = ICB984 medulloblastoma cell growth inhibition, synergistic combos for chromothripsis tumors, cisplatin or BGB combos (AID 1671451; call rule not given here;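 note: cells exposed for 96 hours before readout; 0% = vehicle DMSO and 100% = killing by high DMSO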); conditions: ICB984 medulloblastoma cells, drug combinations, stronger effect = higher value
[4] = LFS_MB_1R medulloblastoma cell growth inhibition, synergistic combos for chromothripsis tumors, cisplatin or BGB combos (AID 1671452); conditions: LFS_MB_1R medulloblastoma cells, stronger effect = higher value;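 note: cells exposed for 96 hours before readout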
[5] = HTB85 osteosarcoma cell growth inhibition, synergistic combos for chromothripsis tumors, BGB or cisplatin IC20 combos (AID 1671453); conditions: HTB85 osteosarcoma cells, drug combinations, stronger effect = higher value;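 note: cells exposed for 96 hours before readout; 0% = vehicle DMSO and 100% = high DMSO killing control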
[6] = CRL2098 osteosarcoma cell growth inhibition, synergistic combos for chromothripsis tumors, BGB or cisplatin IC20 combos (AID 1671454); conditions: CRL2098 osteosarcoma cells, drug combinations, stronger effect = higher value;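 note: cells exposed for 96 h before readout; 0% = vehicle DMSO and 100% = killing by high DMSO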
[7] = HD-MB03 medulloblastoma cell growth inhibition, synergistic combos for chromothripsis tumors, BGB or cisplatin IC20 combos (AID 1671455; in the data active = inhibition above about 83%;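 note: 0% = vehicle DMSO and 100% = high DMSO as cytotoxic control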); conditions: HD-MB03 medulloblastoma cells, stronger effect = higher value
[8] = UWB1.289 ovarian carcinoma cell growth inhibition, synergistic combos for chromothripsis tumors, BGB or cisplatin combos (AID 1671456); conditions: UWB1.289 ovarian carcinoma cells, stronger effect = higher value;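 note: cells exposed to compound for four days; 0% = vehicle DMSO and 100% = killing by high DMSO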
[9] = LFS_MB_2R medulloblastoma cell growth inhibition, synergistic combos for chromothripsis tumors, cisplatin combos (AID 1671457); conditions: LFS_MB_2R medulloblastoma cells, stronger effect = higher value;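 note: cells exposed to compound for four days before readout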
[10] = MDA-MB-436 breast carcinoma cell growth inhibition, synergistic combos for chromothripsis tumors, BGB or cisplatin combos (AID 1671458; call rule not given here;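 note: cells exposed for 96 hours; 0% = vehicle DMSO and 100% = killing by high DMSO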); conditions: MDA-MB-436 breast carcinoma growth inhibition, drug combinations, stronger effect = higher value
[11] = UWB1.289_BRCA1 ovarian cancer growth, cell-based, BGB or cisplatin combinations (AID 1671459); conditions: UWB1.289 BRCA1 ovarian carcinoma, drug combinations, stronger effect = higher value
[12] = human astrocyte viability loss, single and combined drugs, cytotoxicity control for chromothriptic childhood tumor combination screen, cell-based, BGB or cisplatin IC20 combos (AID 1671460); conditions: Human astrocytes, drug combinations, stronger effect = higher value;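 note: cells exposed to compounds for 96 hours before viability readout; 0% = vehicle and 100% = killing control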
[13] = growth inhibition of BT084 medulloblastoma cells, cell-based, ICGC_MB145, cisplatin and BGB IC40 combos (AID 1671461); conditions: drug combinations, stronger effect = higher value;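 note: cells exposed to drugs for 96 hours; 0% = vehicle DMSO and 100% = high DMSO full killing control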
[14] = growth inhibition of RCMB18 medulloblastoma cells, cell-based, cisplatin and BGB IC40 combos (AID 1671462); conditions: stronger effect = higher value;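 note: cells exposed to compound for four days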
[15] = growth inhibition of CRL1545 osteosarcoma cells, cell-based, cisplatin and BGB IC20 combos (AID 1671464); conditions: stronger effect = higher value;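 note: cells exposed to compound for 96 hours before readout; 0% = vehicle DMSO and 100% = high DMSO killing control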
[16] = at 0.5 µM, stronger effect = higher value
[17] = measured here: combination with BGB IC20, at 0.005 µM
[18] = measured here: combination with BGB IC40, at 0.005 µM
[19] = measured here: combination with BGB IC40, at 0.05 µM
[20] = measured here: combination with cisplatin, at 0.5 µM, stronger effect = higher value
[21] = measured here: combination with cisplatin, at 5 µM, stronger effect = higher value
[22] = measured here: with BGB IC20 combination, at 0.5 µM
[23] = measured here: with cisplatin IC20 combination, at 0.5 µM
[24] = measured here: 5 uM single agent, at 5 µM
[25] = measured here: combination with cisplatin, at 0.5 µM
[26] = measured here: combination with cisplatin, at 5 µM
[27] = measured here: with BGB IC20, at 0.5 µM
[28] = measured here: with BGB IC20, at 5 µM
[29] = measured here: with cisplatin IC20, at 0.5 µM
[30] = measured here: with cisplatin IC20, at 5 µM

## C=C(NC(=O)C(=C)NC(=O)c1csc(C2=NC3c4csc(n4)C4NC(=O)c5csc(n5)C(C(C)(O)C(C)O)NC(=O)C5CSC(=N5)/C(=C/C)NC(=O)C(C(C)O)NC(=O)c5csc(n5)C3(CC2)NC(=O)C(C)NC(=O)C(=C)NC(=O)C(C)NC(=O)C(C(C)CC)NC2C=Cc3c(C(C)O)cc(nc3C2O)C(=O)OC4C)n1)C(N)=O (stereo not drawn)
[1]; [16]
  inhibition: -22.9% (inactive)
[1]; [17]
  inhibition: -22.9%
[1]; [18]
  inhibition: -22.6%
[1]; [19]
  inhibition: -22%
[1]; [20]
  inhibition: -25.6%
[1]; [21]
  inhibition: 114%
[2]; BGB combo, at 5 µM
  inhibition: 99.7%
[2]; at 0.5 µM
  inhibition: -22.8% (inactive)
[2]; cisplatin combo, at 5 µM
  inhibition: 99.7%
[2]; [22]
  inhibition: -25.3%
[2]; [23]
  inhibition: -12.8%
[2]; single agent, at 5 µM
  inhibition: 99.8%
[3]; BGB IC20 combo, at 0.005 µM
  inhibition: 7.79%
[3]; BGB IC40 combo, at 0.005 µM
  inhibition: -7.37%
[3]; BGB IC40 combo, at 0.05 µM
  inhibition: 95.2%
[3]; at 0.5 µM
  inhibition: -28.5% (inactive)
[3]; cisplatin combo, at 0.05 µM
  inhibition: 95%
[3]; cisplatin combo, at 0.5 µM
  inhibition: -29.7%
[3]; cisplatin combo, at 5 µM
  inhibition: -54.9%
[3]; [24]
  inhibition: -28.7%
[4]; at 0.5 µM
  inhibition: -38.7% (inactive)
[4]; [19]
  inhibition: -31%
[4]; [25]
  inhibition: -9.9%
[4]; [26]
  inhibition: 100%
[5]; at 0.5 µM
  inhibition: 11.5% (inactive)
[5]; [27]
  inhibition: 1.15%
[5]; [28]
  inhibition: 70.9%
[5]; [29]
  inhibition: -4.79%
[5]; [30]
  inhibition: 86.9%
[5]; single agent, at 5 µM
  inhibition: 98.8%
[6]; at 0.5 µM
  inhibition: -6.59% (inactive)
[6]; measured here: combination with BGB at IC20, at 0.5 µM
  inhibition: 7.69%
[6]; measured here: combination with cisplatin at IC20, at 0.5 µM
  inhibition: -29.4%
[7]; at 0.5 µM
  inhibition: 2.14% (inactive)
[7]; measured here: combo with BGB at IC20, at 0.5 µM
  inhibition: 13.1%
[7]; measured here: combo with cisplatin at IC20, at 0.5 µM
  inhibition: -39.1%
[8]; at 0.5 µM
  inhibition: -0.91% (inactive)
[8]; measured here: inhibition with BGB combination, at 0.05 µM
  inhibition: -20.4%
[8]; measured here: inhibition with cisplatin combination, at 0.05 µM
  inhibition: -15.4%
[9]; at 0.5 µM
  inhibition: -37% (inactive)
[9]; [25]
  inhibition: -29.7%
[9]; [26]
  inhibition: 104%
[10]; at 0.5 µM
  inhibition: 16.8% (inactive)
[10]; measured here: BGB combination, at 0.5 µM
  inhibition: 16.2%
[10]; measured here: BGB combination, at 5 µM
  inhibition: 90.8%
[10]; measured here: cisplatin combination, at 0.5 µM
  inhibition: 25.6%
[10]; measured here: cisplatin combination, at 5 µM
  inhibition: 94.8%
[11]; BGB combination, concentration series, at 5 µM
  inhibition: 97.5%
[11]; at 0.5 µM
  inhibition: 2.16% (inactive)
[11]; cisplatin combination, concentration series, at 5 µM
  inhibition: 94.4%
[12]; at 0.5 µM
  inhibition: -36.8% (inactive)
[12]; measured here: combo with BGB IC20, at 0.5 µM
  inhibition: -24.8%
[12]; measured here: combo with cisplatin IC20, at 0.5 µM
  inhibition: -63.7%
[13]; at 0.5 µM
  inhibition: 13.8% (inactive)
[13]; cisplatin combination, at 0.5 µM
  inhibition: 15.3%
[13]; cisplatin combination, at 5 µM
  inhibition: 91.8%
[13]; measured here: BGB IC40 combination 0.05 uM, at 0.05 µM
  inhibition: -3.57%
[13]; single agent, at 5 µM
  inhibition: 104%
[14]; at 0.5 µM
  inhibition: -9.28% (inactive)
[14]; cisplatin combo, at 5 µM
  inhibition: 96.8%
[14]; measured here: BGB IC40 combination, at 0.05 µM
  inhibition: -17.4%
[14]; [25]
  inhibition: -6.48%
[14]; single agent, at 5 µM
  inhibition: 90.8%
[15]; at 0.5 µM
  inhibition: 53.8% (inactive)
[15]; [22]
  inhibition: 53.1%
[15]; [23]
  inhibition: 53.1%
[15]; single agent, at 0.05 µM
  inhibition: -28.1%
[15]; single agent, at 5 µM
  inhibition: 100%

## O=c1[nH]c(=S)[nH]c2nc(-c3ccccc3)c(-c3ccccc3)nc12
[1]; [16]
  inhibition: -4.47% (inactive)
[1]; [17]
  inhibition: -16.2%
[1]; [18]
  inhibition: -17.7%
[1]; [19]
  inhibition: -55%
[1]; [20]
  inhibition: -17.6%
[1]; [21]
  inhibition: -30.5%
[2]; BGB combo, at 5 µM
  inhibition: -12.8%
[2]; at 0.5 µM
  inhibition: -3.23% (inactive)
[2]; cisplatin combo, at 5 µM
  inhibition: -3.41%
[2]; [22]
  inhibition: -5.44%
[2]; [23]
  inhibition: 12.5%
[2]; single agent, at 5 µM
  inhibition: 8.28%
[3]; BGB IC20 combo, at 0.005 µM
  inhibition: -5.97%
[3]; BGB IC40 combo, at 0.005 µM
  inhibition: -18.7%
[3]; BGB IC40 combo, at 0.05 µM
  inhibition: -15.7%
[3]; at 0.5 µM
  inhibition: -20.3% (inactive)
[3]; cisplatin combo, at 0.05 µM
  inhibition: -19.8%
[3]; cisplatin combo, at 0.5 µM
  inhibition: -15.9%
[3]; cisplatin combo, at 5 µM
  inhibition: -36.6%
[3]; [24]
  inhibition: 8.29%
[4]; at 0.5 µM
  inhibition: -12.5% (inactive)
[4]; [19]
  inhibition: -14.1%
[4]; [25]
  inhibition: -36.2%
[4]; [26]
  inhibition: -28.2%
[5]; at 0.5 µM
  inhibition: -2.11% (inactive)
[5]; [27]
  inhibition: -2.07%
[5]; [28]
  inhibition: -2.27%
[5]; [29]
  inhibition: -3.18%
[5]; [30]
  inhibition: -32%
[5]; single agent, at 5 µM
  inhibition: 0.689%
